These results are taken from PubChem BioAssay AID431 (Sanford-Burnham Center for Chemical Genomics, 2006).

About 1,100 (1.7%) of roughly 63,000 compounds were called active. This is one part of a sample in which actives are shown more often than they occur. Potency and affinity values are given separately. Unmarked numbers belong to inactive results.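 Rule for the calls: active = compounds whose percent cytotoxicity in the single-dose primary screen, scaled between solvent and toxic-drug controls, exceeds 50; inactive = the rest.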

This experiment in a line: viability loss of HPDE-C7K cells – cell-based, fluorescence, HTS, primary screen (AID 431).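 Note: 0% = DMSO solvent wells and 100% = doxorubicin-treated wells.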 To be noted: HPDE-C7K KRASV12 cells, Alamar Blue viability, 48 h; at 10 µM; active compounds read high. A general note: The colour change of resazurin is a common sign of viable cells or microbes.
As for `CCOc1ccccc1NC(=O)NC1CCN(CC(=O)Nc2ccc3c(c2)OCCO3)CC1`, the cytotoxicity was -18.3%.

With `CCOC(=O)Cc1nnc2c(Nc3ccc(Cl)cc3)nc3nonc3n12`, the cytotoxicity was 70.2% (active). The value for `Cc1oc(-c2cccc(Cl)c2)nc1CN1CCC(C(=O)N2CCN(c3ccccc3F)CC2)CC1` was 62% (active); that for `Clc1ccc(OCc2nc(-c3ccccn3)no2)c(Br)c1` was 13.1%.

For the compound `CCN1C(=O)c2cccc3c(NC(=O)c4cccc(N5C(=O)CCC5=O)c4)ccc1c23`, the cytotoxicity was -10.7%. The figure for `CCc1nnc(NC(=O)c2ccc(S(=O)(=O)N(CCOC)CCOC)cc2)o1` is -0.3%. Consider `COc1ccc(-c2nnnn2-c2ccccc2OC)cc1`, for which the cytotoxicity is 36.6%.

For `CCOC(=O)c1sc(NC(=O)c2ccco2)nc1C`, the cytotoxicity was 5.9%. On to `c1ccc2c(c1)ncn2Cc1nnc2sc(-c3ccncc3)nn12`, for which the cytotoxicity is 0.8%. The figure for `c1ccc(-c2nc(NCc3ccco3)c3ccccc3n2)nc1` is 20%; for `CC(=O)N[C@H]1C[C@@H]1c1ccccc1` it is 6.6%; for `COc1ccc(OC)c(NC(=O)c2cnc3ccccn3c2=O)c1` it is 12.6%.

In the case of `CN(C)CCCN1c2ccccc2Sc2ccccc21`, the cytotoxicity is 56.1% (active). The figure for `CCc1ccc(OCC(=O)NCc2ccco2)c(Br)c1` is -5.8%; for `COC(=O)c1ccc(NC(=O)c2sc3nc(-c4ccccc4)cn3c2C)cc1` it is -6.6%. Regarding `Cc1cc(C)n(CC(O)COCc2ccco2)n1` (configuration not stated), the cytotoxicity was -7.5%. The figure for `Cc1ccc(S(=O)(=O)CC(c2ccccc2)N2CCOCC2)cc1` (configuration not stated) is -3.6%; for `c1cncc(-c2nn3c(-c4ccncc4)nnc3s2)c1` it is -1%.

Turning to `CCn1c(SCC(=O)Nc2cc(C)ccc2C)nc2c(c1=O)SC(C)C2` (configuration not stated), the cytotoxicity was 8.9%. As for `COc1ccccc1-c1nnc(NC(=O)c2ccc(S(=O)(=O)N(C)Cc3ccccc3)cc2)o1`, the cytotoxicity is 64.9% (active).

On to `CCOC(=O)N1CCC(NC(=O)Cn2c3c(c(-c4ccccc4Cl)cc2=O)CCC3)CC1`, for which the cytotoxicity was 4.9%. On to `CC(C)C[C@H](NC(=O)NCc1ccc(Cl)cc1)C(=O)O`, for which the cytotoxicity is 5.3%. As for `Oc1ccccc1-c1cc(C(F)(F)C(F)F)[nH]n1`, the cytotoxicity was -5.1%. The value for `COc1cccc(-c2nnc(NC(C)=O)o2)c1` was 9.5%.

Turning to `COc1ccc(CCNC(=O)c2c(O)c3cccc4c3n(c2=O)CC4)cc1OC`, the cytotoxicity was 3.1%. Consider `Cn1c(=O)n(-c2ccccc2)c(=O)c2c3c(sc21)COC(C)(C)C3`, for which the cytotoxicity was -13.9%.

With `O=c1[nH]cnc2scc(-c3ccc(F)cc3)c12`, the cytotoxicity is 7.7%. The value for `Cc1nnc(C)n1/N=C/c1cc(Br)cc(Br)c1O` was 86.5% (active); that for `COc1cc(C(=O)Nc2cccc(-c3nc4cc(C)ccc4o3)c2C)cc(OC)c1OC` was 14.3%; that for `Cc1c(NC(=O)c2ccc(Br)o2)c(=O)n(-c2ccccc2)n1C` was 12.6%.

Take `OC(CN1CCOCC1)CN1CCOCC1`: the cytotoxicity was 13.2%. Turning to `O=C(Nc1ccc(-c2noc(CCc3ccccc3)n2)cc1)c1cccnc1`, the cytotoxicity is 47%. The value for `COc1ccccc1Cn1c2nc3ccccc3nc2c2c(=O)n(CC(C)C)cnc21` was 5%. The value for `O=C(NCCCN1CCCCCC1)c1ccc(CS(=O)(=O)Cc2ccccc2F)o1` was -3%. The figure for `CCCC(=O)c1ccc(N2CCN(C(=O)c3ccc(Br)cc3)CC2)c(F)c1` is -6.7%; for `O=C(Nc1ccccc1C(F)(F)F)c1cc(S(=O)(=O)N2CCOCC2)ccc1F` it is 24.1%.

`CCN1CCN(c2ncc3c(n2)CC(c2cc(OC)c(OC)c(OC)c2)CC3=O)CC1` (configuration not stated): the cytotoxicity was 62.1% (active).

In the case of `O=C(CSc1nnc(-c2ccc(S(=O)(=O)N3CCCC3)cc2)o1)NCc1ccco1`, the cytotoxicity is -15.4%. The figure for `COc1ccc(C2=CC(c3ccc(OC)c(OC)c3)n3nnnc3N2)c(OC)c1` (configuration not stated) is 4%; for `Cc1cc(NC(=O)c2cc(-c3ccncc3)nc3c(C)cccc23)no1` it is 68.1% (active); for `COc1ccc(C2CC(C(F)(F)F)n3nc(C(=O)Nc4ccc5c(c4)OCO5)cc3N2)cc1` (configuration not stated) it is -10.9%. The value for `CCC(C)[C@@H](C(=O)Nc1ccc(OC)c(OC)c1)N1Cc2ccccc2C1=O` (some centres not stated) was -0.4%; that for `Cc1ccc(C(=O)CSC2=C(C#N)C(c3ccco3)C3=C(CCCC3=O)N2)cc1` (configuration not stated) was 77.3% (active). The value for `O=C(NC1CCCc2ccccc21)C1CCN(S(=O)(=O)c2cnc[nH]2)CC1` (configuration not stated) was -2.5%; that for `CCOc1ccc(-n2c(=O)cc(N3CCN(c4ccccc4)CC3)[nH]c2=O)cc1` was 7.9%.

`CCSc1nnc(-c2ccc(S(=O)(=O)N3CCOCC3)cc2)n1CC1CCCO1` (configuration not stated): the cytotoxicity was 14%. The value for `O=c1c2c3nc4ccccc4nc3n(-c3cccc(F)c3)c2ncn1Cc1ccc2c(c1)OCO2` was 7.3%; that for `COc1ccc(C(=O)c2coc3ccc(O)c(CN4CCCCC4)c23)cc1` was 16.8%. Take `COc1cc(NC(=O)Nc2cccc(Cl)c2)c(OC)cc1NC(=O)CN1CCCCC1`: the cytotoxicity was 89.7% (active). In the case of `Cc1ccc(NC(=O)c2ccco2)c(NC(=O)c2cccs2)c1`, the cytotoxicity is -4.8%. The value for `CNCCCN1c2ccccc2CCc2ccccc21` was 17.5%; that for `O=C(CSc1nc2ccccc2c(=O)n1Cc1ccco1)NCc1ccccc1` was 58.5% (active); that for `COc1cc(C)c(C(C)C)cc1S(=O)(=O)N1CCN(C)CC1` was -21.8%. For `COCC(=O)n1nc(-c2ccccc2)nc1NCc1ccc(F)cc1`, the cytotoxicity is -6%.

As for `CC1CCN(C(=O)c2ccc(COc3ccccc3Cl)o2)CC1`, the cytotoxicity is -8.5%. The figure for `CCC(=O)c1ccc(O)cc1` is -12%. The value for `COC(=O)C1=C(C)N(C)C(C)=C(C(=O)OC)C1c1ccncc1` was -1%; that for `O=C(Nc1nc(-c2nc3ccccc3s2)cs1)c1ccco1` was 1.4%. The figure for `O=C(Nc1nnc(-c2cccs2)o1)c1cccc(C(F)(F)F)c1` is 77.3% (active); for `O=C(Oc1c(Cl)cc(Cl)c2cccnc12)N1CCOCC1` it is -2.4%; for `CCc1c(C)sc(NC(=O)c2cccs2)c1C(=O)OC(C)C` it is 51.6% (active). With `COC(=O)C(NC(C)=O)(Nc1ccc(Br)cc1)C(=O)OC`, the cytotoxicity is 53.3% (active). The value for `CCc1cc(C)cc(OCCNC(=O)c2ncn[nH]2)c1` was 30%; that for `CCN1CCN(c2ncc(C(=O)Nc3ccccc3C(=O)OC)c3ccccc23)CC1` was 40.3%. The figure for `c1ccc(N2CCN(c3nnnn3-c3ccccc3)CC2)cc1` is -3.6%; for `CC(C)OC(=O)CSc1nc(N)c(C#N)c(-c2cccs2)c1C#N` it is 5%; for `CCCc1[nH]nc2c1C(c1ccncc1)C(C#N)=C(N)O2` (configuration not stated) it is -1.2%. The value for `O=C(CC1Nc2ccccc2NC1=O)Nc1ccccc1` (configuration not stated) was -3.2%.

In the case of `O=C(NC1CC2CCCC(C1)N2C1CC1)NC12CC3CC(CC(C3)C1)C2` (configuration not stated), the cytotoxicity is 5.1%. On to `CCN(CC)c1ccc(NC(=O)c2c(OC)cccc2OC)c(C)c1`, for which the cytotoxicity was -0.6%. The figure for `O=C(Nc1nnc(-c2ccccc2Cl)o1)c1ccc(S(=O)(=O)N2CCCCCC2)cc1` is 43.8%; for `CSc1nnc2n(CCc3ccccc3)c(=O)c3c4c(sc3n12)CCCC4` it is 15.3%; for `CCOc1ccc(C(=O)Nc2ccc3c(c2)OCO3)cc1OCC` it is -16.6%. In the case of `COc1cccc(C(=O)c2sc(NC(C)C)nc2N)c1`, the cytotoxicity was 72.7% (active). The figure for `Cn1c(SCC2CCCO2)nnc1-c1ccncc1` (configuration not stated) is -3.1%. The figure for `Cc1[nH]c2ccc(-c3nnc(SCC(=O)c4ccc(F)cc4)o3)cc2c1C` is -0.1%; for `CCCOc1ccc2ccccc2c1/C=N/n1c(C)nnc1-n1nc(C)cc1C` it is 39.3%. The figure for `O=C(Nc1ccc2oc(-c3ccccc3F)nc2c1)c1ccc2c(c1)OCCO2` is 83.6% (active); for `O=C(NCc1ccco1)c1cc(-c2ccncc2)nc2ccccc12` it is -8.1%; for `Cc1ccc2c(c1)NC(=O)C(CC(=O)NCCCN1CCCC1=O)O2` (configuration not stated) it is -1%.

As to `O=C(Nc1ccc(N2CCN(C(=O)c3ccco3)CC2)c(Cl)c1)c1c(F)c(F)c(F)c(F)c1F`, the cytotoxicity is 103% (active).

As for `Cc1ccccc1-c1nnc2s/c(=C\c3ccc(N(C)C)cc3)c(=O)n12`, the cytotoxicity was 3.5%. The figure for `COc1cccc(NC(=O)C2CCN(c3ncccn3)CC2)c1` is 3%; for `Cn1c(COc2ccccc2)nnc1SCC(=O)Nc1ccc2c(c1)OCO2` it is 9.4%; for `Oc1ccc(CNc2ccccc2)c2cccnc12` it is 44.4%.

Consider `COC(=O)C1C(=O)c2c([nH]c(C(=O)OCCOC(C)C)c2C)CC1C` (configuration not stated), for which the cytotoxicity was -0.2%. The figure for `COc1ccccc1C1(CC(=O)N2CCOCC2)CCOC(C(C)C)C1` (configuration not stated) is -15.3%; for `CCN(CC(=O)Nc1ccc2c(c1)OCCO2)C(=O)C1CCCCC1` it is -7.3%. In the case of `Cc1ccc(C(=O)NCc2ccco2)cc1S(=O)(=O)N1CCCCC1`, the cytotoxicity was -20.4%. As for `O=C(C1CCN(S(=O)(=O)c2cccc3cccnc23)CC1)N1CCN(C2CCCCC2)CC1`, the cytotoxicity was 8.4%.

For the compound `O=C(CCC1COc2ccccc2O1)Nc1ncccc1O` (configuration not stated), the cytotoxicity is -11.8%. The figure for `CCn1c(SCC(=O)c2cc(OC)ccc2OC)nnc1C1CC1` is 4.1%; for `Cc1cc(NS(=O)(=O)c2ccc(C3CCCCC3)cc2)no1` it is -3%; for `COc1ccc(C(=O)NCCn2ccc3ccccc32)c(OC)c1` it is -8.9%. `CC1CCc2nc(NC(=O)CN3CCN(c4ccccc4)CC3)sc2C1` (configuration not stated): the cytotoxicity was -5.6%. For `CCCn1nnnc1SCC(=O)c1ccc(NC(C)=O)cc1`, the cytotoxicity is -3.8%. Regarding `COc1ccc2noc3c2c1C(=O)c1ccccc1-3`, the cytotoxicity was 72.7% (active).
